This is a sample that favours compounds with a hit; in the whole collection about 7.8% have one here.
HCV inhibitor = HCV inhibition; Huh7.5.1 HCVcc-Cre infection, luciferase reporter, 44 h; hit rate 3.4% among 340,000; AID 651820; Potency, µM (titrated, usually from 41.8 µM), most hits filed as inhibitors; active = well fitted inhibition curve with a large enough effect; inconclusive = small, poorly fitted or top-dose-only effect, or another doubt; inactive = no such curve, though single readings can be large or run the other way
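Infectious HCVcc-Cre (~0.5 moi) was added to cells just after compound, with cells seeded 4 h earlier at 1,000 per well. Luciferase activity after 44 h culture reported infection; substrate was incubated 15 min at room temperature before reading.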
MARV entry inh = Marburg virus entry inhibition | Marburg virus pseudotyped entry inhibition, cell reporter | Potency, µM (doses to about 37.8 µM), actives largely listed as inhibitors | hit rate 1.8% among 300,000; calls by dose curve; tested in HEK293 cells
Vaccinia mCherry = inhibitors of vaccinia virus infection (mCherry reporter signal); Vaccinia virus mCherry reporter infection, fluorescence; Potency, µM (highest dose often 36.5 µM), actives largely listed as inhibitors; hit rate 0.63% among 310,000; AID 720579; calls by dose curve; tested in A549 cells; note: nearly all actives have a fitted effect of over 35% in size
HCMV inh = inhibitors of human cytomegalovirus; HFF cells, HCMV-luciferase reporter, 72 h; stronger effect = lower value; activity change, negative = inhibition, % at 57.5 µM; hit rate 4.5% among 410,000; AID 1259415; in the data active = activity change below about -60%; inconclusive = no clear call, values can overlap the other calls; inactive = above about -39%
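Two compound doses tested in HFFs infected with HCMV-luciferase, MOI 1 PFU/cell, 72 h at 37C. Lysate luminescence read with OneGlo; data normalized against buffer-only and 10uM Salinomycin inhibitor controls.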
LASV entry inh = blocks Lassa virus binding to or entry into cells. AID 540256. hit rate 1.2% among 300,000. Lassa virus pseudotype entry inhibition, cell reporter. Potency, µM (highest dose often 37.9 µM), hits mostly inhibitors; calls by dose curve; tested in HEK293 cells; note: nearly all actives have a fitted effect of over 50% in size
Vaccinia Venus = inhibitors of vaccinia virus (Venus reporter). Vaccinia virus Venus reporter expression, fluorescence. Potency, µM (titrated, usually from 36.5 µM), actives largely listed as inhibitors. hit rate 0.46% among 330,000. AID 720580; calls by dose curve; tested in A549 cells; note: nearly all actives have a fitted effect of over 30% in size
A number is an active result; . = inactive; ? = inconclusive; / = no result given; + = active, no number; ! = not confirmed by another sample.

SMILES	HCV inhibitor	MARV entry inh	Vaccinia mCherry	HCMV inh	LASV entry inh	Vaccinia Venus
CCOc1ccc(/C=N/NC(=O)c2ccccc2Cl)cc1CN1CC2CC(C1)c1cccc(=O)n1C2 (configuration not stated)	2.5µM	.	.	.	/	.
O=C(CN1CCC(C(=O)c2ccc(F)cc2)CC1)NCc1ccccc1F	11µM	?	?	.	?	.
CCOC(=O)c1c(CN2CCN(CCO)CC2)n(-c2ccccc2)c2cc(Br)c(O)cc12	?	?	.	.	?	?
Cc1cc(NCCCCCCCNc2cc(C)nc3cc([N+](=O)[O-])ccc23)c2ccc([N+](=O)[O-])cc2n1	10µM	?	?	.	?	10µM
Cc1nn(Cc2cccc(F)c2)c(C)c1NC(=O)c1ccc(COc2ccccc2Cl)cc1	10µM	.	11.2µM	-75.6	.	12.6µM
Cc1ccc(NC(=O)c2ccc(=O)[nH]n2)cc1C	.	?	.	.	.	.
CCCCc1nc2ccccc2c(N)c1CCC (tested in a mixture with another compound)	.	18µM	?	-68	?	.
CCCCn1c(NC(=O)c2ccccc2Cl)c(C#N)c2nc3ccccc3nc21	.	20.6µM	/	-60.5	.	/
CC1CCN(c2ccc(NC(=O)c3ccc(Br)o3)cc2)CC1	.	?	.	.	10µM	.
O=C(Nc1cccc([N+](=O)[O-])c1)Nc1ccc2c(c1)CCC2	?	?	.	-103	?	.
CC(C)Cn1c([N+](=O)[O-])nc2c1c(=O)[nH]c(=O)n2C	?	?	?	-103	7.1µM	?
CCC(CC)COC(=O)C1=C(C)NC(=O)NC1c1ccc2c(c1)OCO2 (configuration not stated)	10µM	?	.	.	?	.
CCC[C@H]1[C@@H](NC(=O)NCCCC(=O)OCC)CC[C@@]23CCCN2C(=O)CCC[C@@H]13	/	/	/	.	/	/
CC(C)Cc1nc(SCC(=O)N2CCCCC2)c2c(=O)n(C)c(=O)n(C)c2n1	25.1µM	/	/	?	/	/
COc1ccccc1Cn1c(CNS(=O)(=O)c2c(C)cc(C)cc2C)nc2cccnc21	/	/	.	?	?	.
O=C(COC(=O)C1=Cc2ccccc2OC1)NCc1ccccc1	.	.	.	.	.	.
COc1cccc(/C=N/NC(=O)c2[nH]c(C)c(C(=O)N/N=C/c3cccc(OC)c3)c2C)c1	10µM	?	.	.	.	.
CCn1cc(C(=O)NC2CCCc3c2cnn3-c2cccc(C)c2C)cn1 (configuration not stated)	/	/	/	-99	/	/
Cc1cccc2c1-c1sc(C(=O)Nc3ccccc3C(N)=O)cc1CO2	/	?	.	.	/	.
COc1ccccc1C(C[N+](=O)[O-])c1c(N)n(C)c(=O)n(C)c1=O (configuration not stated)	11.2µM	/	/	-97.1	/	/
O=C(NCc1cccnc1)c1ccc(-c2ccc(Cl)cc2)o1	?	/	/	.	/	/
COc1ccc(Cn2c(C(=O)O)c(CNCc3ccc(SC)cc3)c3ccc(OC)cc32)cc1	/	/	.	-91	?	?
Cc1nnc(Nc2ccccn2)c2ccccc12	.	.	.	-60	.	.
CN1CCN(CCCN2c3ccccc3Sc3ccc(Cl)cc32)CC1	?	10µM	11µM!	.	9.2µM	11µM
O=C(OCc1cccnc1)C1=Cc2ccccc2OC1	.	.	.	-103	.	.
SMILES	HCV inhibitor	MARV entry inh	Vaccinia mCherry	HCMV inh	LASV entry inh	Vaccinia Venus
Cn1nnc(NC(=S)NC(=O)c2cc(Cl)ccc2Cl)n1	.	/	/	+	/	/
Cc1cc(C)n(-c2nc(NCC3CCCO3)c3c4c(sc3n2)COC(C)(C)C4)n1 (configuration not stated)	?	?	/	.	?	?
Cc1ccc(NC(=O)c2csc(-c3ccccc3)c2C)cc1	.	13µM	/	.	6.51µM	/
Cc1ccc(SC[C@H](C)CN2CC[C@H](O)CCC2=O)cc1	/	/	.	/	/	.
Clc1cccc(Nc2nc(-c3cccnc3)cs2)c1	2.8µM	/	/	.	/	/
CC(=O)c1c(C)[nH]c(C(=O)N2CCc3ccccc32)c1C	.	.	.	.	.	.
CCOc1ccc(OCC)c(S(=O)(=O)NC2CC(C)(C)NC(C)(C)C2)c1	.	?	.	.	?	.
COc1ccc(CCNC(=O)Cn2nnc(-c3ccc(C(F)(F)F)cc3)n2)cc1OC	/	.	.	.	.	.
Cc1cccc(Oc2sc(C(=O)c3ccccc3)c(N)c2C#N)c1	10µM	?	/	.	1.58µM	?
CC(C)C[C@@H]1COc2cccc(NN3CCN(C)CC3)c2S(=O)(=O)N1	/	/	/	/	.	/
OCCN1CCN(CCCN2c3ccccc3Sc3ccc(C(F)(F)F)cc32)CC1	?	13µM	.	.	7.3µM	?
CCOC1(OCC)C(c2ccc(Cl)cc2)C(C#N)(C#N)C1(OCC)OCC (configuration not stated)	.	?	.	?	21µM	.
COc1ccc2oc(C(=O)Nc3nnc(C)s3)c(C)c2c1	.	?	.	.	7.08µM	.
Cn1c(=O)c2c(SCc3cccnc3)nc(CC(C)(C)C)nc2n(C)c1=O	.	/	.	.	/	.
Cc1cc(C)cc(-n2c(C)cc(/C=N/NC(=O)c3cccc([N+](=O)[O-])c3C)c2C)c1	3.98µM	?	/	.	?	?
CCc1cccc(NC(=O)CSc2ncc3c(n2)-c2ccc(Cl)cc2N(Cc2ccccc2)S3(=O)=O)c1	/	/	.	.	.	.
COc1ccc(C2C(C(=O)Nc3cc(OC)c(OC)c(OC)c3)c3ccccc3C(=O)N2C)cc1 (configuration not stated)	.	?	.	-66	?	?
COc1ccccc1NNC(=O)c1cc(C(C)(C)C)nn1Cc1ccccc1	.	?	.	.	?	.
COc1ccc(CCNC(=O)C(=O)NCC2OCCN2S(=O)(=O)c2ccc(Cl)cc2)cc1OC (configuration not stated)	8.9µM	/	.	.	/	.
Cc1nc(C)c(-c2ccc(SCC(=O)Nc3cccc(C)c3C)nn2)s1	/	/	.	.	.	.
CN1CCN(c2ccc(Cl)cc2NC(=O)c2ccc(=O)n(C)n2)CC1	?	?	.	.	.	.
C/C(CC(=O)Nc1ccc(Cl)c(C(F)(F)F)c1)=N\NC(N)=S	6.31µM	?	17.8µM	.	?	?
COC[C@@H](O)[C@H]1OCc2ccccc2[C@H]1C=Cc1ccccc1	/	.	/	/	/	/
CCOc1ccc(NC(=O)c2c(NCc3cccnc3)sc3c2CCC(C)C3)cc1 (configuration not stated)	/	/	.	.	.	.
Cc1csc(Sc2ccc(S(=O)(=O)N3CCCC3)cn2)n1	.	?	8.9µM	.	.	?
Cc1cccc(NC(=O)C2CCCN(S(=O)(=O)c3c(C)[nH]c(=O)[nH]c3=O)C2)c1C (configuration not stated)	/	.	.	.	.	.
O=C(CSc1ccc2nc(-c3ccccc3)cn2n1)Nc1ccccc1	/	/	.	.	?	.
Cc1ccc(Nc2ccc(S(=O)(=O)N3CCOCC3)cc2[N+](=O)[O-])c(C)c1	?	?	.	-65	?	.
Cc1ccc(C)c(NC(=O)CN(C)C(=O)[C@@H](NC(=O)c2ccc(C(C)(C)C)cc2)C(C)C)c1	?	?	28.2µM	.	?	14.1µM

Bioassay records (PubChem)
